From PubChem BioAssay (NCI)
The panel holds about 83,000 compounds, 20% with a hit somewhere; the sample as a whole holds those more often.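 Negative percent growth values reflect cell death: -40 means 40% of the cells present at the start died, and -100 means all died.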 A number with no mark means an inactive call. The source made the active and inactive calls. Rule for the calls: active = growth percent below 10; inactive = the rest.

Test system: HL-60(TB) leukemia
Experiment: NCI-60 one-dose screen, 48 h (100 = growth as untreated, 0 = no growth, -100 = all killed)
Settings: 10 µM unless noted

Row | Structure (SMILES) | growth
1 | Clc1nc(Cl)c2ncn(CC#CCn3cnc4c(Cl)nc(Cl)nc43)c2n1 | -58.3% (active)
2 | CCn1c(SCc2ccc(C)cc2)nnc1-c1nn(-c2ccc(Cl)cc2Cl)c(-c2ccc(Cl)cc2)c1C | -13.1% (active)
3 | Cc1ccc(NC(=O)N2CCCCC2)cc1[N+](=O)[O-] | 104%
4 | Clc1ccc(C2=NN=C3C(Cc4ccccc4)=Nc4ccccc4N3C2)cc1 | 25.2%
